Sampled rows, rich in hits. Any-hit rate of the full collection: about 0.96%.
V-ATPase pH: regulators of yeast V-ATPase proton pumping, primary screen, pHLuorin cytosolic pH fluorescence; S. cerevisiae; response, % at 10 µM; 350,000 tested, 0.37% active; in the data active = response mostly above about 7.3%, no sharp cut-off; inactive = mostly below about 5.4%; note: actives read high
beta cell repl: inducers of MIN6 beta-cell proliferation, primary screen, ATP luminescence, uHTS; MIN6 cells proliferation, ATPlite luminescence, 48 h; cells starved in 0.2% serum; 100% = growth in 10% serum; proliferation, % at 10 µM; 330,000 tested, 0.29% active;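 active = compounds whose signal lies at least 3.5 SD above the mean of all wells on their plate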;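 note: 0% = DMSO-treated cells in low-serum medium and 100% = 10% serum control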
Rtt109 Vps75: inhibitors of C. albicans Rtt109/Vps75 HAT, primary screen, biochemical, ThioGlo CoA-SH fluorescence, plate reader | Histone acetyltransferase RTT109 (Candida albicans (strain SC5314 / ATCC MYA-2876)), … | purified Rtt109/Vps75, 4 h | inhibition, % at 34.9 µM | 330,000 tested, 0.16% active | AID 540336, 2011;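 active = inhibition of at least 50% in every replicate; inconclusive = best replicate reaches 50% inhibition but some replicates fall short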
HDAC3 inhib: HDAC3 deacetylase inhibitors, primary screen, biochemical, fluorescence, cell-free homogeneous; inhibition, % at 8.3 µM; Histone deacetylase 3 (Homo sapiens), O15379; AID 2718, 2010; 320,000 tested, 0.15% active; recombinant HDAC3, fluorogenic peptide/trypsin coupled; in the data active = inhibition above about 26%, passing the limit was not always enough; inconclusive = no clear call, values can overlap the other calls
Target sequence (O15379 whole entry, looked up): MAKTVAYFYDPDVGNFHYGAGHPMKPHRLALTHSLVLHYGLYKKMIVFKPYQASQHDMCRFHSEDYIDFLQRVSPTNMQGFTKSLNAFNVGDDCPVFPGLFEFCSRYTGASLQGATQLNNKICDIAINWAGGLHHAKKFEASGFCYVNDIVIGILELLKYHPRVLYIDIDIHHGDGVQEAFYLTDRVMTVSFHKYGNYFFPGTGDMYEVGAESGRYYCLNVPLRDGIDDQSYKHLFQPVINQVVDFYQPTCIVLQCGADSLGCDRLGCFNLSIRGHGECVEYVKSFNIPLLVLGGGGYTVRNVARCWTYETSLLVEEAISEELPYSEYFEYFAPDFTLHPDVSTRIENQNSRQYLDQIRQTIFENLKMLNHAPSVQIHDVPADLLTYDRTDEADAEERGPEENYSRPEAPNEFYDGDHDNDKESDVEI
DAGLB inhibitor: DAGLB lipase inhibitors, primary screen, biochemical, fluorescence, HTS | Diacylglycerol lipase-beta (Homo sapiens), Q8NCG7 | AID 504411, 2011 | HEK293T DAGLB membrane lysate, EnzChek fluorogenic substrate | inhibition, % at 5.17 µM | 340,000 tested, 0.059% active; in the data active = inhibition above about 34%;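 note: 0% = enzyme with vehicle and 100% = wells lacking enzyme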
* hit, by the source's call; ? = inconclusive; / = not tested or not shown.

SMILES	V-ATPase pH	beta cell repl	Rtt109 Vps75	HDAC3 inhib	DAGLB inhibitor
Cc1nn(C(=O)c2ccccc2)c2c1C(=O)CC(C)(C)C2	-5	-2	2	91*	-1
CCN(CC(=O)Nc1c(F)cccc1F)C(=O)CCCc1nc2ccccc2c(=O)[nH]1	0	-3	1	3	-3
COC(=O)C1=NNC2(c3ccc(Cl)cc3)C(=O)N(c3ccccc3)C(=O)C12 (stereo not given)	1	0	0	34*	3
CC(C)n1c(CCCO)nc2ccccc21	0	-3	-1	1	0
COC(=O)CSc1n[nH]c(=S)s1	1	-1	/	10	1
O=C(NCCc1cccs1)c1ccc(Cl)cc1	-3	-4	1	-4	1
Cc1ccc2nc(Cl)c3nnnn3c2c1	10.0*	-6	1	/	-4
CCN1/C(=C/c2ccc3cc(C)ccc3[n+]2CC)Sc2ccccc21	4	-6	?	19	-15
CC(C)CC(COCc1ccc(C(F)(F)F)cc1)N1CCN(C(=O)c2ccc(C(F)(F)F)cc2)CCC1=O (stereo not given)	1	-8	-4	39*	-12
CC(=O)OCC1O[C@@H](O[C@@H]2C[C@H]3C(C)(C)[C@H](OC(C)=O)CC[C@]3(C)[C@H]3CC[C@]45C[C@]4(CC[C@H]5[C@@H](C)C[C@@H](O)[C@H](O)C(C)(C)O)[C@@]32C)[C@H](O)[C@@H](O)[C@@H]1O (stereo not given in full)	/	-9	/	42*	/
CCCc1nn(C(=O)c2ccccc2)c2c1C(=O)CC(C)(C)C2	2	-1	25	72*	-1
COC(=O)C(C)Sc1n[nH]c(=S)s1 (stereo not given)	4	1	7	31*	2
O=C1c2ccccc2C(=O)N1OS(=O)(=O)c1ccccc1	/	/	/	44*	/
COc1ccc(Cl)cc1NC(=O)Nc1cc(C)on1	1	-3	4	1	-2
CC(=O)c1c(C)[nH]c(C(=O)NCc2ccc(Cl)cc2)c1C	-3	/	/	/	-1
CCOc1ccc(-n2c(SCC(=O)NCc3ccco3)nc3ccccc3c2=O)cc1	1	-3	-7	4	1
CC(C)=CCC[C@](C)(O[C@@H]1O[C@H](CO[C@@H]2O[C@H](CO)[C@@H](O)[C@H](O)[C@H]2O)[C@@H](O)[C@H](O)[C@H]1O)C1CC[C@]2(C)C1C(=O)CC1[C@@]3(C)CC[C@H](O[C@H]4O[C@@H](CO)[C@H](O)[C@@H](O)[C@@H]4O)C(C)(C)C3CC[C@]12C (stereo not given in full)	1	6	1	-2	1
Cc1ccc(NCC(=O)c2ccc(C)cc2)cc1	0	-5	-18	3	-6
Cc1cc(S(=O)(=O)ON2C(=O)c3ccccc3C2=O)ccc1F	11*	/	4	?	-1
COc1ccccc1NC(=O)C(C)OC(=O)Cc1n[nH]c(=O)c2ccccc12 (stereo not given)	16*	3	-3	15	1
COc1ccc(CC(NC(C)=O)C(=O)NC2CCN(c3nc(C)cc(C)c3C#N)CC2)cc1 (stereo not given)	0	-1	53*	-9	-1
COc1ccc(OC)c(C2C3=C(CCCC3=O)Nc3c2c(=O)n(C)c(=O)n3C)c1 (stereo not given)	-1	0	9	-4	-2
O=c1ccc2cc(S(=O)(=O)NCc3ccccc3)ccc2[nH]1	-2	3	11	2	-1
O=C1C(Cl)=C(NCCc2ccccc2)C(=O)c2ccccc21	12*	/	7	/	17
Cc1ccccc1C(=O)Nc1nnc(-c2ccncc2)o1	-2	2	3	8	0
CCN1/C(=C/c2ccc3cc(C)ccc3[n+]2CC)Sc2cc(C)c(C)cc21	4	-5	96*	/	-1
